# In the library only some 19% were active in any assay of this set; here they are far more common.
# TDP1 block: TDP1 (human) enzyme inhibition | recombinant TDP1, AlphaScreen DNA substrate cleavage | Potency, µM (doses to about 130 µM), without a hit: at the highest dose activity change, negative = inhibition, most hits filed as inhibitors | 350,000 compounds, 0.28% hits | AID 485290; further: nearly all actives have a fitted effect of over 40% in size
# Target sequence (Q9NUW8 whole entry, looked up): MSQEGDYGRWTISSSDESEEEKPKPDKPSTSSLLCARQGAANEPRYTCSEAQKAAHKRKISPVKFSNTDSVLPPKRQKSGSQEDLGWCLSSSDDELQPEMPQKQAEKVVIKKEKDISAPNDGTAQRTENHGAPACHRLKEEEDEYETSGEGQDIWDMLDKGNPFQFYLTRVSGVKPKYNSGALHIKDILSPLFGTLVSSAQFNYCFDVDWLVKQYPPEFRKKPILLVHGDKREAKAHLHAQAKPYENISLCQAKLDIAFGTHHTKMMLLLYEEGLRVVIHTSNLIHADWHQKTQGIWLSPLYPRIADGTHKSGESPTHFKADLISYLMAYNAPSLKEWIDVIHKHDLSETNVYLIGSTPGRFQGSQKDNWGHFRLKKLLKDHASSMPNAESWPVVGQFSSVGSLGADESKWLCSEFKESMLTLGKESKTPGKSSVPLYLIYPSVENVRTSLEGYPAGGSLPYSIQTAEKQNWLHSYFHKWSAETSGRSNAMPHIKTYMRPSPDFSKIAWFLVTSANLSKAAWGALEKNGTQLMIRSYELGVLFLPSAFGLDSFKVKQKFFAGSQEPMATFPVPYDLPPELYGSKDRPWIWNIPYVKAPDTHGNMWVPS
#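 Signal: AlphaScreen proximity between streptavidin donor and anti-FITC acceptor beads on intact substrate. Reaction: Tdp1 1 nM, substrate 15 nM final, 5 min RT after 15 min compound preincubation.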
# RORg inh: blocks mouse ROR gamma transcriptional activity | P51450 | Drosophila S2 Gal4-RORgamma UAS-luciferase reporter, 20 h | Potency, µM (highest dose often 53.6 µM), for inactives: top-dose activity change, negative = inhibition, actives largely listed as inhibitors | 310,000 compounds, 5.4% hits; further: nearly all actives have a fitted effect of over 60% in size
#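 Using a luciferase readout, inhibitors were identified by reduced reporter activity in Drosophila cells coexpressing a copper-inducible Gal4–ROR gamma fusion and UAS-driven Photinus luciferase, incubated 20 hr after 700 uM copper sulfate.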
# TDP1 cell noCPT: qHTS for Inhibitors of human tyrosyl-DNA phosphodiesterase 1 (TDP1): qHTS in cells in absence of CPT; DT40 Tdp1-/- hTDP1 cells, no CPT, ATP luminescence, 48 h; Potency, µM (top dose mostly 46.2 µM), for inactives: top-dose activity change, negative = growth inhibition, actives largely listed as inhibitors; 420,000 compounds, 15% hits; AID 686978, 2013; further: nearly all actives have a fitted effect of over 55% in size
#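 Readout: luminescence from CellTiter-Glo after 30 min in the dark at RT. Cells: DT40 Tdp1-/- with stable hTDP1, 400/well. Exposure: compounds alone, ≥48 hr, 37 °C.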
# VP16 counter: counter-screen for ROR gamma inhibitors: Gal4-VP16 reporter; Drosophila S2 Gal4-VP16 UAS-luciferase, luminescence, 20 h; Potency, µM (highest dose often 53.6 µM), for the others: at the top dose activity, negative = inhibition, usual class: inhibitors; 310,000 compounds, 3.5% hits;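 further: Gal4-VP16 expression switched on by copper sulfate through the metallothionein promoter; nearly all actives have a fitted effect of over 50% in size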
# DT40 TDP1 CPT: DT40-hTDP1 cell growth loss with CPT. chicken DT40 Tdp1-/-;hTDP1 cells + 20 nM CPT, ATP luminescence, 48 h. Potency, µM (series often up to 46.2 µM), for inactives: at the highest dose activity change, negative = growth inhibition, usual class: inhibitors. 420,000 compounds, 12% hits; further: nearly all actives have a fitted effect of over 55% in size
#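 Cell growth measured by CellTiter-Glo luminescence after a minimum 48 h, 37 C compound exposure with 20 nM CPT in Tdp1-knockout DT40 cells stably expressing hTDP1, seeded 400/well; qHTS titration format.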
# An asterisk follows results filed as active; ? = inconclusive; nt = no result given; [ ] = another dose, or the depositor's remark. The call rests on the fitted dose curve; in most records, active means well fitted curve in the direction sought with a large enough effect; inconclusive means small, poorly fitted or top-dose-only effect, or another doubt; inactive means no such curve, though single readings can be large; an effect the other way counts as inactive or inconclusive. On the % scale 0 is the no-effect control and ±100 the full control effect; potency means the concentration at half of the fitted maximal effect.
SMILES,TDP1 block,RORg inh,TDP1 cell noCPT,VP16 counter,DT40 TDP1 CPT
CO[C@H]1C=CO[C@]2(C)Oc3c(C)c(O)c4c(O)c(c5c(c4c3C2=O)NC2(CCN(CC(C)C)CC2)N=5)=NC(=O)C(C)=CC=C[C@@H](C)[C@@H](O)[C@@H](C)[C@@H](O)[C@@H](C)[C@@H](OC(C)=O)[C@@H]1C,14.9%[21 µM],0.9%[16.9 µM],nt,1.7%[17 µM],nt
O=C(c1cccc(F)c1)N1CCC[C@@]2(CCN(c3ccccn3)C2)C1,nt,-24.8%,-21.0%,1.2%,-1.5%
CC(C)=Cc1c(O)nc2ccccn2c1=O,-2.6%,17.4%,12.6%,-2.7%,5.9%
CCC(C)C(=O)Nc1nc(C)c(-c2csc(Nc3cc(OC)ccc3OC)n2)s1 (stereo not given),10.7%,?,14.6µM*,?,16.4µM*
Cc1n[nH]c(=S)n1-c1ccc(Cl)cc1,-4.9%,?,1.8%,-9.3%,?
CNC(=S)N/N=C/c1ccc(-c2ccc(Cl)c([N+](=O)[O-])c2)o1,?,4.47µM*,9.2µM*,3.55µM*,8.2µM*
CCN1C/C(=C/c2ccc(N3CCOCC3)cc2)C(=O)/C(=C/c2ccc(N3CCOCC3)cc2)C1,5.5%,?,?,?,?
CN(C)CCN(C)C1CN(Cc2ccccc2)S(=O)(=O)C1 (stereo not given),nt,nt,-0.1%,nt,-2.4%
COc1ccc(-c2nc3ccc(C(=O)NCC(OC)OC)cc3nc2-c2ccc(OC)cc2)cc1,-1.2%,30.9%,8.2µM*,-18.1%,10.3µM*
Cc1cccc(C)c1NC(=O)CN1CCN(c2ccc(C(F)(F)F)cn2)CC1,nt,nt,11.6µM*,nt,14.6µM*
Cc1cc(C)c(NS(=O)(=O)c2c(C)noc2C)c(C)c1,1.9%,-20.2%,?,-5.5%,15.2%
O=C(O)Cn1nc(-c2ccccc2)c2ccccc2c1=O,6.2%,-12.6%,5.3%,8.8%,0.7%
COc1ccc(C(C(=O)NC(C)(C)C)n2c(=O)c(-c3ccco3)nc3ccccc32)cc1 (stereo not given),nt,nt,23.1µM*,nt,?
NS(=O)(=O)Cc1noc2ccccc12,8.9%,-40.0%,22.1%,2.5%,-20.6%
COc1cccc(-c2nc(-c3ccc4c(c3)-c3ccccc3S4(=O)=O)c(-c3ccccc3)[nH]2)c1OC,-0.4%[56.1 µM],?,4.11µM*,-5.3%,7.31µM*
O=C(CCC(=O)N1CC2CCCN2c2ccccc21)NCc1cccc(Cl)c1 (stereo not given),11.0%,nt,7.31µM*,nt,14.6µM*
COc1cc(OC)c(CN2CCc3c([nH]c4ccccc34)C2)cc1Br,nt,15.5%,?,1.3%,?
CCCCOc1cccc(C(=O)N(Cc2ccc(Br)o2)C2CCS(=O)(=O)C2)c1 (stereo not given),-1.6%,nt,16.4µM*,nt,18.4µM*
CC(=O)Nc1ccccc1OCC(=O)c1cc(C)n(Cc2cccs2)c1C,11.4%,-38.0%,1.46µM*,1.26µM*,1.84µM*
CS(=O)(=O)c1ccc2nc(NC(=O)c3cccc([N+](=O)[O-])c3)sc2c1,nt,-12.3%,18.4µM*,?,-14.1%
S=C(Nc1ccc(Nc2ccccc2)cc1)N1CCN(c2ncccn2)CC1,5.4%,2.5%,-3.9%,3.5%[10 µM],-0.2%
Clc1c(CSc2nc3ccccc3o2)nc2ccccn12,7.1%,?,?,7.08µM*,?
Fc1cccc(COc2ccccc2CNc2ccccc2)c1,-0.6%,19.9%,-36.2%,-4.7%,-14.3%
O=C(Nc1nc2ccccc2s1)c1ccccc1,8.1%,10µM*,-25.4%,?,?
CC(C)C(=O)Nc1cccc(NC(=O)c2cc3ccccc3o2)c1,2.1%,-11.1%,?,-4.4%,?
SMILES,TDP1 block,RORg inh,TDP1 cell noCPT,VP16 counter,DT40 TDP1 CPT
O=C(Cc1cc(C(=O)O)c2ccccc2n1)Nc1ccccc1,5.4%,?,?,-20.9%,-13.6%
COc1ccc2nc(NC(=O)CCc3ccc(OC)c(OC)c3)sc2c1,6.1%,14.3%,?,-12.0%,-18.6%
Cc1ccc2nc3n(c(=O)c2c1)-c1cc2ccccc2cc1C(=O)NC3Cc1ccccc1 (stereo not given),nt,nt,16.4µM*,nt,23.1µM*
CC(C)(C)NC(=O)C(c1cccs1)N(Cc1cccs1)C(=O)c1ccc(CN2CCOCC2)o1 (stereo not given),3.7%,?,-29.9%,-1.1%,?
COc1ccccc1C(=O)Nc1cccc(NC(C)=O)c1,-1.0%,8.7%,0.2%,-4.3%,-8.6%
Cc1ccc(P(=O)(CO)c2ccc(C)cc2)cc1,5.1%,?,-11.3%,1.2%,2.5%
Clc1ccc(CN2CCSCC2)c(Cl)c1,nt,-5.9%,-17.0%,1.9%,0.5%
COc1cc(OC)cc(C(=O)NC(=S)N2CCCCC2c2cccnc2)c1 (stereo not given),nt,38.4%,-11.6%,3.98µM*,?
Cc1ccc(NC(=O)C2CCCN(S(=O)(=O)c3cccc4nsnc34)C2)cc1C (stereo not given),7.0%,nt,18.4µM*,nt,?
Cc1cccc(-c2noc(-c3ccccc3NC(=O)C3CC(=O)N(c4ccccc4C)C3)n2)c1 (stereo not given),5.7%,nt,14.6µM*,nt,23.1µM*
C=CCn1c(-c2cccn(Cc3ccccc3)c2=O)n[nH]c1=S,-2.0%,11.2µM*,-4.1%,-29.3%,2.9%
Cc1ccc(OCC(=O)Nc2nnc(SCc3cc(=O)n4cc(C)ccc4n3)s2)cc1,2.7%,nt,0.2%,nt,1.2%
c1ccc2[nH]c(SCc3ccc(-c4nnco4)cc3)nc2c1,3.0%,34.1%,?,-15.8%,?
CCOc1ccc(Nc2nc3ccccc3n3cnnc23)cc1,nt,0.5%,23.1µM*,-4.1%,?
O=C(C[C@H]1C/C=C\C[C@H](NC(=O)OCC2c3ccccc3-c3ccccc32)C(=O)OC[C@H](Cc2ccccc2)NC1=O)N[C@H](CO)Cc1ccccc1,-4.6%,nt,5.17µM*,nt,5.17µM*
COc1ccc(Cn2c(C)nc3c(c(=O)c4ccccc4n3C)c2=O)cc1,-2.9%,-6.5%,?,3.7%,-19.1%
COc1ccc(NC(=S)NC(=O)/C=C/c2ccco2)c(OC)c1,nt,12.6µM*,?,12.6µM*,-56.3%
O=C(O)/C=C/C(=O)Nc1nc(-c2ccc3ccccc3c2)cs1,nt,nt,-20.3%,nt,-12.0%
Cc1ccc2c(c1)nnn2C1CCN(S(=O)(=O)c2ccc(C(=O)N3C(C)CCCC3C)cc2)CC1 (stereo not given),5.8%,?,9.2µM*,15.8µM*,9.2µM*
CC1CN(C(=O)CCC(=O)NCc2cccc(Cl)c2)c2ccccc2S1 (stereo not given),-1.0%,nt,-28.4%,nt,-25.3%
COc1ccccc1Nc1nc(N)nc(CN2CC(C)CC(C)C2)n1 (stereo not given),0.0%,8.91µM*,-2.0%,-0.6%[10 µM],12.4%
CCCC[C@@H]1CNCCN1CCCc1cc(OC)c(OC)c(OC)c1,-20.3%,nt,-4.0%,nt,-21.9%

# From PubChem BioAssay
